# Experimental data reported in article PMC4336329 (PLoS ONE, 2015).
# About 2,200 (0.71%) of roughly 310,000 compounds showed an effect of 50% or more. The effect is printed as a negative number. The entries come from a sample that favours strong results as a whole.
# Molecular target: human ether-à-go-go-related gene (hERG) potassium channel (human, UniProt Q12809)
# Experiment: primary screen, population patch clamp on CHO cells stably expressing hERG; higher = less effect of the substance
# Sequence of human ether-à-go-go-related gene (hERG) potassium channel (Q12809 whole entry, looked up): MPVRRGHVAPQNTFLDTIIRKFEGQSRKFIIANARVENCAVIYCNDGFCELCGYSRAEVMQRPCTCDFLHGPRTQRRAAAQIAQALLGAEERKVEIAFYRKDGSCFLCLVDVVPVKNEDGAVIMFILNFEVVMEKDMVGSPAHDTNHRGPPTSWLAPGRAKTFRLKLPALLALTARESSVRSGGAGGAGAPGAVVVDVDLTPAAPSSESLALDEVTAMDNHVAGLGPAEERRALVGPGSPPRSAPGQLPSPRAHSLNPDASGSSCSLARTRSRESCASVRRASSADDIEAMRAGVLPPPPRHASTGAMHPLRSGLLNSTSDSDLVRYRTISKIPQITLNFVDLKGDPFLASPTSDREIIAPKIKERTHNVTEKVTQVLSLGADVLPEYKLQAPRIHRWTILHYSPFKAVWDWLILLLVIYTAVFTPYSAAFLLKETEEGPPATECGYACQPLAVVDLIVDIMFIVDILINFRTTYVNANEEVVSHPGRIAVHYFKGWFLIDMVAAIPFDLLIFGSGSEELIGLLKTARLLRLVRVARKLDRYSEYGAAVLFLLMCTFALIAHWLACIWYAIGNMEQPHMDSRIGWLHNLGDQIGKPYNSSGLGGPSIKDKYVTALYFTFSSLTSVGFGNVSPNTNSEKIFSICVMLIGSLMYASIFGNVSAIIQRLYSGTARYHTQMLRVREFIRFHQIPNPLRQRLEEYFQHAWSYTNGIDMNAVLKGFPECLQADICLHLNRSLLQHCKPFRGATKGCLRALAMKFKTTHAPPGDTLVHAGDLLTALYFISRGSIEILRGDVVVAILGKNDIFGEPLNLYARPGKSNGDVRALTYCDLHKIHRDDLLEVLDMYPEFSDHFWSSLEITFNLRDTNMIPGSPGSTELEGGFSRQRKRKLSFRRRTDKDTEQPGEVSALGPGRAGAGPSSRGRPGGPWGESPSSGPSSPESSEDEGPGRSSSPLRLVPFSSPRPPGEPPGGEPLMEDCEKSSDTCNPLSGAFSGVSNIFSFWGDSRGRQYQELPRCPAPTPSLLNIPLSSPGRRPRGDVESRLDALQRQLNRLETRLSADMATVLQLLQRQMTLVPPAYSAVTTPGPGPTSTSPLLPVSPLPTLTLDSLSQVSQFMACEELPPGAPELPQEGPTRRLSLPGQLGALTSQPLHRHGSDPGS
row,SMILES,"hERG current change (%, negative = inhibition) at 1uM"
1,Cc1nn(C)c(=O)c(N)c1-c1cc(-c2ccc(Cl)c(Cl)c2)n[nH]1,12.9%
2,CCCNc1nc(C)cc(-c2cc(C(=O)NCc3ccccc3)on2)n1,12%
3,OCC1(CCc2ccccc2)CCN(Cc2ccccc2Cl)CC1,-54.6%
4,Cl.O=[N+]([O-])c1ccc(OCC(O)CNC2CCCC2)cc1 (stereo not shown),-30.3%
5,CC(=O)NS(=O)(=O)c1ccc(NC(=O)C(Sc2ccccc2)c2ccccc2)cc1 (stereo not shown),7.09%
6,CC(C)n1c(O)c(N=Nc2ccc(Cl)nn2)c2ccccc21,10.7%
7,C=CCOC(=O)Nc1ccc(Cl)cc1NC(=O)OCC=C,0.411%
8,Cc1cc(OC(C)C(=O)NCCCn2ccnc2)c2c(C)c(C)c(=O)oc2c1 (stereo not shown),-51.6%
9,COc1cc(OC)cc(C(=O)N2CCN(Cc3ccccc3[N+](=O)[O-])CC2)c1.O=C(O)C(=O)O,-7.12%
10,CCN(CC)c1ccc(NC(=O)c2cc(OC)cc(OC)c2)c(C)c1,-2.35%
11,Cc1ccc(CN2CCN(Cc3c(C)nn(C(C)C)c3C)CC2CCO)o1 (stereo not shown),10.6%
12,Cc1cc2nc(C3CCN(Cc4nnnn4Cc4ccccc4)CC3)[nH]c2cc1C,-50.7%
13,CCCCN(C)C(=O)c1nc2ccccn2c1CN1CCSCC1,12.1%
14,COc1ccc2c(C=O)c[nH]c2c1,6.81%
15,COC(=O)CN1C(=O)[C@H]2[C@@H](C3CC3)N3C(=O)CN(Cc4ccc(-c5ccccc5)cc4)C(=O)[C@@]3(Cc3ccccc3)[C@H]2C1=O,15.6%
16,Cc1ccc(-n2c(-c3ccc(Br)cc3)c[n+]3c2CCc2ccc4cccnc4c2-3)cc1.[Br-],-86.6%
17,Cc1ccc(NC(=O)CSc2nnc(-c3cccnc3)n2-c2ccc(C)cc2)cc1,2.22%
18,O=C(Nc1ccc(F)cc1)C1CC2CCC1C2 (stereo not shown),12.7%
19,OC(COC(c1ccccc1)c1ccccc1)CN1CCc2ccccc2C1 (stereo not shown),-75.3%
20,CCN(CC)CCCNC(=O)C(C)n1c2ccccc2c2nc(=O)cc(C)n21 (stereo not shown),12.7%
21,Cl.O=C(CCCN1CCC(O)(c2cccc(C(F)(F)F)c2)CC1)c1ccc(F)cc1,-80.9%
22,COc1cccc(CN2CCN(Cc3cccc4nonc34)CC2CCO)c1 (stereo not shown),-24%

row,SMILES,"hERG current change (%, negative = inhibition) at 1uM"
1,Cc1nc2ccccc2n1C1CCN(CC(=O)NCc2ccc(F)cc2)CC1,-23.3%
2,Cc1cc(=O)c(C(=O)O)nn1-c1ccccc1,8.46%
3,Cc1cccc(OCC(=O)N2CCN(C(=O)c3ccc([N+](=O)[O-])cc3)CC2)c1,-38.8%
4,Cc1c(C(=O)c2ccccc2)c(=O)n(C)c(=O)n1C,9.65%
5,Cc1sc(NC(=O)CCl)c(C(=O)c2ccccc2)c1C,15.1%
6,Cl.ClCCN1C2=NCCCN2c2ccccc21,-1.36%
7,Cc1ccc(C(=O)c2coc3ccc(O)c(CN(C)C)c23)cc1.Cl,-16.2%
8,CC1C(=O)C(C)C(c2ccc([N+](=O)[O-])cc2)NC1c1ccc([N+](=O)[O-])cc1 (stereo not shown),-4.32%
9,O=C(O)C(=O)O.c1ccc(COc2ccc(OCCCCN3CCCCC3)cc2)cc1,-46.8%
10,O=c1ccc(-c2nc3cc(Cl)ccc3n2Cc2ccccc2)c[nH]1,-45%
11,C/C(=N/NC(=O)c1ccc(Br)o1)c1cccc(NC(=O)c2ccc(C)o2)c1,-58%
12,NC(=O)c1cc(Cl)ccc1OCC(=O)N1CCCc2ccccc21,11.4%
13,Cc1ccc(C(=O)N[C@@H](C)CN2C3=NC[C@H](C(C)C)N3C[C@H]2Cc2ccc(O)cc2)cc1Br,-34.3%
14,CCn1c(=O)c(C(=O)CN(C)Cc2cccc(OC)c2OC)c(N)n(Cc2ccccc2)c1=O,-18.3%
15,CCN(CC)CCOC(=O)c1cc2cc(COC)ccc2o1.CI,9.98%
16,CCCCNc1ncnc2sc3c(c12)CCN(CCC)C3,-80.9%
17,COc1ccc(/C=N/N=C(/N)N[N+](=O)[O-])c(OC)c1,7.59%
18,CCCCN(C)C(=O)c1cc2c(s1)-c1ccccc1S(=O)(=O)C2,-6.69%
19,CCOc1ccc2nc(N3CCCC(C(=O)NCCCN4CCCCC4)C3)sc2c1 (stereo not shown),-11.7%
20,Cn1c(NCCc2ccccc2)cc(=O)n(C)c1=O,11.8%
21,OCC1(CCOc2ccccc2)CCN(Cc2ccc(OC(F)F)cc2)CC1,-87.1%
22,CCCC/C(O)=C/c1nc2ccccc2[nH]c1=O,1.79%

row,SMILES,"hERG current change (%, negative = inhibition) at 1uM"
1,O=C(Nc1cc(C(=O)N2CCOCC2)ccc1N1CCCC1)c1cccs1,-78.2%
2,CCOC(=O)N1CCC(N2CCCC(C(=O)c3cc(F)ccc3OC)C2)CC1 (stereo not shown),-52.2%
3,COc1ccc(CNC(=O)C(C)Sc2nc3ccccc3c(=O)n2CC2CCCO2)cc1 (stereo not shown),-17.5%
4,COCCNC(=O)CSc1nc2ccccc2c(=O)n1CCC(=O)N1CCN(c2ccccc2)CC1,6.84%
5,CCn1cc(-c2nnnn2-c2ccc(Cl)cc2)c(=O)c2ccccc21,-16.3%
6,COc1ccc(CCN(C)C(=O)c2ccc(S(=O)(=O)Nc3ccccc3C)cc2)cc1OC,10.8%
7,O=C(Nc1ccc2c(c1)OCCO2)C1CCN(C(=O)c2ccc(Cl)cc2)CC1,3.04%
8,CCOC(=O)C(Cc1ccccc1)(NC(C)=O)C(=O)OCC,14.4%
9,Cc1ccc(CSCC(=O)NCc2cccs2)cc1,7.51%
10,CCCCn1c(=N)n(CC(O)COc2ccc(C)cc2)c2ccccc21.Cl (stereo not shown),-77%
11,O=[N+]([O-])c1cccc(Cl)c1CSc1ccccn1,11%
12,CC(=O)Nc1cccc(C(=O)OCc2ccc([N+](=O)[O-])cc2)c1,-13.5%
13,Cc1ccc(-n2ncc3c2CCCC3NC(=O)c2csnn2)cc1C (stereo not shown),2.61%
14,Cc1cc(C)cc(C(=O)NCC(=O)OCC(=O)N2c3ccccc3NC(=O)C2(C)C)c1,4.41%
15,CCCc1ncc(CN2CCCCC2C(=O)Nc2ccc(Oc3ccccc3)nc2)cn1 (stereo not shown),12.1%
16,C=CC[n+]1c(/C=C2\C=Cc3cc(C)ccc3N2CC)ccc2ccccc21.[Br-],-92.1%
17,CCOCCCN(C)C1CCN(C(=O)c2oc3ccccc3c2NC(=O)Cc2cccc([N+](=O)[O-])c2)CC1,-83.8%
18,CCOC(=O)c1c(NC(=S)Nc2ccc(OCC)cc2)sc2c1CCN(C)C2,-11%
19,CCn1cc(CN(C)C(=O)/C=C/c2ccc([N+](=O)[O-])cc2)c(C)n1,-35.3%
20,Cc1ccc(N(C(=O)c2ccccn2)C2(C(=O)NC3CCCC3)CCCCC2)cc1,16.9%
21,CCOc1ccc(C(=O)c2cnc3ccccc3c2N2CCN(CC)CC2)cc1,-43.9%
22,O=C(Nc1ccnn1C1CCN(C2CCCCC2)CC1)c1ccccc1,12.1%

row,SMILES,"hERG current change (%, negative = inhibition) at 1uM"
1,CCCSc1nc2c(c(=O)[nH]c(=O)n2C)n1Cc1ccccc1,2.13%
2,COc1ccc2c(CCNC(=O)c3ccc([N+](=O)[O-])cc3)c[nH]c2c1,12.8%
3,N#Cc1nc(COc2ccc(Cl)cc2)oc1N1CCCC1,-2.53%
4,C=CCn1c(SCC(=O)Nc2ccc(C(=O)OCC)cc2)nnc1-c1cccs1,12.3%
5,Cc1nc(-c2ccc([N+](=O)[O-])cc2)nc2[nH]ccc(=O)c12,14.5%
6,COc1ccc(-c2cc(-c3ccco3)[nH]c(=O)c2C#N)cc1OC,13.5%
7,COc1cccc(CC2(CO)CCCN(Cc3cc(F)ccc3-n3cccn3)C2)c1 (stereo not shown),-85.1%
8,[O-][Cl+3]([O-])([O-])[O-].c1ccc(-c2[nH]c(-c3ccccc3)[n+](CC3CO3)c2-c2ccccc2)cc1 (stereo not shown),-2.8%
9,COc1cc(C(=O)Nc2ccc3nc4n(c(=O)c3c2)CCCCC4)cc(OC)c1OC,-1.94%
10,c1ccn2cc(-c3ccc4c(c3)OCCO4)nc2c1,4.22%
11,OCCC1CN(CC#Cc2ccccc2)CCN1C1CCCC1 (stereo not shown),-7.79%
12,CCc1cc(=O)oc2cc(C)cc(OCC(=O)NCc3ccncc3)c12,-8.01%
13,Cc1ccc(S(=O)(=O)NCc2ccc(C(=O)NCCCN3CCC(Cc4ccccc4)CC3)cc2)cc1,-52.4%
14,COc1cccc(CN2CCCC(CNC(=O)c3ccc(F)cc3)C2)c1OC (stereo not shown),-12.6%
15,COc1ccc(N2C(=O)CC(NC34CC5CC(CC(C5)C3)C4)C2=O)c(OC)c1 (stereo not shown),8.85%
16,CCN(CC)CCNC(C(=O)Nc1cccc(C(C)=O)c1)c1ccccc1.O=C(O)C(=O)O (stereo not shown),-51.4%
17,CCN(C(=O)C1CC1)C1CCS(=O)(=O)C1 (stereo not shown),9.67%
18,O=C(CCN1CCN(c2ccccc2F)CC1)Nc1ccc(F)cc1,14.4%
19,Cc1ccc(C2=N/C(=C\c3cccnc3)C(=O)O2)cc1,3.52%
20,O=C(CN1CCCCC1)NCC(=O)Nc1ccc(Br)cc1C(=O)c1ccccc1,-77.2%
21,O=C(NCCNC(=O)c1ccc(Cl)cc1Cl)c1cnccn1,6.54%
22,Cc1cc(N2CCN(C(=O)c3ccco3)CC2)nc(-c2ccccc2)n1,-22.6%
